# High-throughput results from PubChem.
# Many of the other results were omitted from the sample, so hits are more common in it than they were.
# KDM5B inhibitor: inhibitors of human KDM5B histone demethylase; Potency, µM (top dose mostly 57.7 µM), most hits filed as inhibitors; 220,000 compounds, 2.6% hits; AID 1347165; KDM5B demethylase, FDH-coupled NADH fluorescence (FDH is formaldehyde dehydrogenase); active = well fitted inhibition curve with a large enough effect; also: 0% is about no effect; nearly all actives have a fitted effect of over 70% in size
# Target sequence (Q9UGL1 whole entry, looked up): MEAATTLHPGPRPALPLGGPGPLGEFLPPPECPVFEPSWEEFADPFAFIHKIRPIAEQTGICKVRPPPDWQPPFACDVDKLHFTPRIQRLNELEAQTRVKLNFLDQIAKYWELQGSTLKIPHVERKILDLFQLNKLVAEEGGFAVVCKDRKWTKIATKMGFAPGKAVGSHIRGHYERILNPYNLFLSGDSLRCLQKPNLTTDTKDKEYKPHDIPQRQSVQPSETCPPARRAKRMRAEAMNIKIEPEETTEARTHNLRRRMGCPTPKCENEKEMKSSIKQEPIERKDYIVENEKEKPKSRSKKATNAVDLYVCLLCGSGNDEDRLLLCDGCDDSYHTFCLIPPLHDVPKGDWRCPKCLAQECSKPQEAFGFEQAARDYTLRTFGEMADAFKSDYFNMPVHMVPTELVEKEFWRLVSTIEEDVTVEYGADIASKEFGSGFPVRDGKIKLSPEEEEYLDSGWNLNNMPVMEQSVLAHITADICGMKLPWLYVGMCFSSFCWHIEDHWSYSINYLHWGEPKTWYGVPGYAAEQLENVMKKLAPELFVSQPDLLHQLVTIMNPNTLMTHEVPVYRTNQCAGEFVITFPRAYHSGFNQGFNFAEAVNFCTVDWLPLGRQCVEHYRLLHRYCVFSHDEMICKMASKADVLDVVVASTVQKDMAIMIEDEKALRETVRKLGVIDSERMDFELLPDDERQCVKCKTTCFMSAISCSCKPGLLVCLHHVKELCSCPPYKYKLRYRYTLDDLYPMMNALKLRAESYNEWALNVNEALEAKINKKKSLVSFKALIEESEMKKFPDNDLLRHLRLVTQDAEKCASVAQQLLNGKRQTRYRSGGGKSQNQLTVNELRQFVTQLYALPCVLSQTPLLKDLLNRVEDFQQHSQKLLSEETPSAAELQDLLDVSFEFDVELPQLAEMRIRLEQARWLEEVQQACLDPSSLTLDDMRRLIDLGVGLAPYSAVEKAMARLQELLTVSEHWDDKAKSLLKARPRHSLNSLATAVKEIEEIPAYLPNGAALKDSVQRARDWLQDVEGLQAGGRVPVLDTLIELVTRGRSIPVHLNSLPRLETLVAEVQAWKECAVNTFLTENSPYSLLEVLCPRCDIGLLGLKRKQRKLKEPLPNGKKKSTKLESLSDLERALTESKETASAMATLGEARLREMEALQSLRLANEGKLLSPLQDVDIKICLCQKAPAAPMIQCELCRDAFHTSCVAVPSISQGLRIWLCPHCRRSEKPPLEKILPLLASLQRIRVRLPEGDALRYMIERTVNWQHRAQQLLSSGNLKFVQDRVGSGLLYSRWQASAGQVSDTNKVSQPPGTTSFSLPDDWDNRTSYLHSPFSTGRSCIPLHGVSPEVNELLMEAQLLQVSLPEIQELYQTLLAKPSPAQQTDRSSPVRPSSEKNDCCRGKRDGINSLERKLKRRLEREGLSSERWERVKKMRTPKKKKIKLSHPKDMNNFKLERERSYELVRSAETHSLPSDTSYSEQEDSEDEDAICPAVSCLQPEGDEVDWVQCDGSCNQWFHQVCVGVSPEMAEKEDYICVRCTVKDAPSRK
#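 Measured: NADH fluorescence change, 30 min, RT. System: KDM5BΔAP 200 nM final, H3K4me3 peptide, α-KG, Fe(II), ascorbate, NAD⁺ plus FDH, pH 7.5 HEPES. Compounds: titrated, 10 min pre-incubation with enzyme.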
# * hit, by the source's call; i = inactive. Potency is read from the fitted curve at half-maximal effect.
SMILES,KDM5B inhibitor
CC(C)(Oc1nn(CC2CC2)c2ccc(CN3CCCC3)cc12)C(=O)Nc1cccnc1,28µM*
COC(=O)c1cc(C#N)c(N2CC[C@H](CO)[C@@H](O)C2)nc1C,25µM*
CSc1nc(Nc2cccc(F)c2)c(C#N)c(-c2ccccc2)n1,i
Cc1cn2nnc(C(=O)NCCC3=CCCCC3)c2c(=O)[nH]1,i
Cc1cc(C)c(CNC(=O)c2nc(-c3cccc(CO)c3)cc3c2ccn3C(C)C)c(=O)[nH]1,i
O=C(c1ccc(Cl)cc1)N1CCC(C(=O)N2CCN(c3ncccn3)CC2)CC1,i
COc1cc(C=O)c(Br)cc1OCCc1ccccc1,i
CCc1noc(-c2cn(C3CCN(C(=O)c4cccc5[nH]ccc45)CC3)nn2)n1,32µM*
COC(=O)c1cccc(NC(=O)COc2ccc3c(C)cc(=O)oc3c2)c1,i
O=C(c1cc(F)ccc1F)N1CCCC(c2nn[nH]n2)C1 (configuration not stated),i
COc1ccccc1Cn1c(-c2cccc(Cl)c2)nc(C)c(CCO)c1=O,i
Cn1c(SCC(=O)N2CCCCC2)nc2ccsc2c1=O,i
Cc1cc(C)nc(CNC(=O)[C@H]2CCC[C@@H](O)C2)n1,i
CC(C)c1noc(-c2cn(C3CCN(C(=O)c4ccccc4)CC3)nn2)n1,i
CCNC(=O)CCc1c(C)nn(-c2cccc(C)c2)c1Oc1ccc(F)cc1F,i
COc1ccccc1CNC(=O)Cc1csc2nc(-c3ccccc3)cn12,i
Cc1nc2c(cnn2C(C)C)cc1C(=O)N(C)Cc1ccc(Cl)cc1Cl,i
Cc1ccc(NCC(=O)Nc2ccc(CC#N)cc2)c(F)c1,i
COc1cc(C)c2c(c1C)C[C@H](C(C)C(=O)NC(C)(C)C)CC2 (some centres not stated),i
Cc1ccc2c(n1)N(C)[C@H](CO)CCN(Cc1ccc(F)c(F)c1)C2,i
N#Cc1c(NC(=O)CNc2ccccc2C(=O)NCC(F)(F)F)sc2c1CCCCC2,i
COc1ccc(C(=O)/C=C/c2c(F)cccc2F)cc1CC(=O)O,i
Cc1ccccc1C(=O)OC(C)C(=O)c1ccc2c(c1)CCC2 (configuration not stated),i
CO[C@H]1[C@H](NC(=O)c2cc(=O)[nH]c(=O)[nH]2)c2ccccc2C12CCNCC2,i
COc1cc(/C=C/C(=O)c2ccc(C#N)cc2)cc(Br)c1O,i
SMILES,KDM5B inhibitor
O=C(CCc1ccc2c(c1)OCO2)N[C@H](c1cccs1)C1CC(O)C1 (some centres not stated),i
CCc1noc(-c2ccn3c(CNC(=O)CCc4cccc(OC)c4)nnc3c2)n1,28µM*
O=C(O)Cn1ccc2cc(OCCc3cccc(-c4ccccc4F)c3)cnc21,32µM*
COc1cc(OC)c(-c2nc3ccc(-c4ccc(OC)c(OC)c4OC)cc3o2)cc1OC,i
Cc1ccc(NC(=S)NNC=O)cc1,i
COCCN1CCC2(C1)CN(C)c1ccc(C(=O)NCc3ccccc3)cc12 (configuration not stated),35µM*
O=C1CN(C(=O)CCc2c[nH]c3ccccc23)CCN1,i
CCOC(=O)N1CCC(NC(=O)c2cc3ccc(OC)cc3[nH]2)CC1,i
Cc1cc(C(=O)NCc2ccccn2)sc1C,i
CCOc1ccccc1Oc1c(C(F)(F)F)oc2cc(OC(=O)C(C)C)ccc2c1=O,i
Clc1ccc(CNCCN2CCCC2)cc1,i
COc1ccc2cnn(CC(=O)Nc3ccc(Oc4ccccc4)cc3)c(=O)c2c1OC,i
Cc1nc2c(c(=O)n1C)CCN(C(=O)NCc1ccco1)CC2,i
COc1ncccc1-c1cnc2[nH]cc(CC(=O)Nc3ccccn3)c2c1,35µM*
NC(=O)NC(=O)CSC1=Nc2ccccc2CS1,i
CCCCCCCC(=O)NCc1cccs1,i
C=CCS(=O)(=O)c1ccc(Br)c2ccccc12,i
Cc1nn(-c2ccc(F)cc2)c(C)c1CNC(=O)C1NCCc2[nH]cnc21 (configuration not stated),13µM*
O=C(c1nnc(COc2cccc(N3CCOCC3)c2)n1Cc1ccccc1)N1CCC[C@@H]1c1ccc(Br)cc1,i
COC[C@@H]1CN(c2cnccn2)C[C@H]1C(=O)N1CCc2ccccc2C1,20µM*
N#CCCN(CCC#N)C(=O)COc1cc(Cl)ccc1C(N)=O,i
O=C(CSc1nnnn1-c1ccccc1)Nc1ccccc1C(=O)O,i
COC(=O)c1ccc(CNC(C)=O)cc1,i
Cc1ccc(C(=O)N2CCN(c3nnc4cccc(C)n34)CC2)cc1C,25µM*
Clc1ccccc1-c1noc(CSc2nnc(N3CCOCC3)n2Cc2ccccc2)n1,i
SMILES,KDM5B inhibitor
COc1cc(C#N)ccc1OCC(=O)NC(=O)NCc1ccccc1,i
CC(C)N(C)CC#CC(O)(c1ccccc1)C1CCCC1 (configuration not stated),i
CCCNc1nc(N(C)C)nc(-n2cnc(SCC(=O)OCC)n2)n1,i
COC(=O)c1cc(-c2ccccn2)nc2ccccc12,i
CC(OC(=O)c1ccc2ccccc2n1)C(=O)NC1(C#N)CCCCC1 (configuration not stated),i
O=C(Cn1nc(C(=O)O)c2ccccc2c1=O)Nc1ccc(F)c(F)c1,i
O=S(=O)(c1ccc2nc(N3CCN(c4ccccc4)CC3)ccc2c1)N1CCCC1,i
CCOc1ccc(CC(=O)NNC(=S)NCCCOC)cc1OCC,i
Cn1cc(CN2CCN(c3ccc(C#N)cn3)CC2)c(-c2ccccc2)n1,i
COc1cc2c(cc1OC)-c1c(c(C(=O)NCCN(C)C)nn1-c1ccccc1)C2,i
CN1CCN(Cc2cc(=O)oc3ccc(O)cc23)CC1,i
COc1nccnc1NC1CCN(C(=O)NC2CCCCC2)CC1,32µM*
COc1ccc2nc3n(c2c1)[C@@H](CNS(=O)(=O)c1ccc(F)cc1)COC3,i
COc1ccc(C(=O)NCCn2ccn3nc(-c4cccc(OC)c4)cc3c2=O)cc1,22µM*
COc1cccc([S+](=O)([O-])N2CCC3(C2)NC(=O)c2ccccc2O3)c1 (configuration not stated),i
COc1ccc(C2CCCN2C(=O)Cn2cccnc2=O)cc1 (configuration not stated),i
CC(=O)N(Cc1ccccc1)Cc1cc2cccc(C)c2[nH]c1=O,i
CC(C)NC(=O)C1CCc2nnc(CNC(=O)c3ccccc3)n21 (configuration not stated),i
CCOc1ccc(-c2ccnc(N3CCC(NC(C)=O)CC3)n2)cc1C(=O)O,32µM*
Cc1ccc(C(=O)NC(Nc2ccc(Cl)cc2)C(Cl)(Cl)Cl)cc1 (configuration not stated),i
CC(C(=O)Nc1ccc(F)cc1)n1cnc2c1c(=O)n(C)c(=O)n2C (configuration not stated),i
COc1cccc(NC(=O)N2CC[C@@H](CC(=O)O)[C@@H](CC3=NCCc4cc(OC)c(OC)cc43)C2)c1,i
COC(=O)C1=C(N)N(c2ccc(Br)cc2)C2=C(C(=O)CCC2)C1c1ccc(OC)cc1 (configuration not stated),i
CC1(COc2ccccc2)COc2ccc(C(=O)NCc3cnccn3)cc2N1 (configuration not stated),i
Cc1ccc(CNS(=O)(=O)c2cc(-c3cc(C(F)(F)F)on3)ccc2C)cc1,i
